DAX1 inh-1: inhibitors of human orphan nuclear receptor DAX1 (NR0B1); P51843; HEK293 Gal4-DAX1 luciferase reporter, luminescence; inhibition, % at 6.75 µM; 340,000 tested, 0.99% active;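 active = inhibition above the mean over all tested compounds plus 3 SD, cut at about 4.2% in these data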;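 note: 0% = DAX1-transfected cells with DMSO and 100% = empty-vector control cells with DMSO; inhibition shows as a rise in luminescence from relieved DAX1 repression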
Target sequence (P51843 207-470 limits assumed): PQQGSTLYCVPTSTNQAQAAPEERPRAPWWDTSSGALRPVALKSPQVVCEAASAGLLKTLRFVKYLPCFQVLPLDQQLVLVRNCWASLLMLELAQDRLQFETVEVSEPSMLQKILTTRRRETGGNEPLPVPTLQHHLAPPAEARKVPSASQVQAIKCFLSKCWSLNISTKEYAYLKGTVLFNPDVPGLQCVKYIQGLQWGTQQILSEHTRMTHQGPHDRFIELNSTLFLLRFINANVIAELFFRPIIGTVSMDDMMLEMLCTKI
hgDAF-12 ag: activates the H. glycines DAF-12 receptor ligand-binding domain; HEK293 GAL4-hgDAF12 UAS-luciferase reporter, agonist luminescence; normalized to butyrate control; activation, % at 6.8 µM; 370,000 tested, 1.8% active;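 active = activation above a cutoff set at the mean of all screened compounds plus 3 SD, cut at about 10% in these data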;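 note: 0% = DMSO wells and 100% = sodium butyrate wells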
DAX1 inh-2: DAX1 (NR0B1) inhibition, primary screen | HEK293T StAR-luciferase reporter, SF-1/DAX-1 repression relief | inhibition, % at 6.8 µM | 370,000 tested, 1.1% active;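 active = inhibition above the mean over all tested compounds plus 3 SD, cut at about 3.6% in these data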;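 note: 0% = DAX-1 cells with DMSO and 100% = cells lacking DAX-1 with DMSO; higher inhibition means more luminescence from relief of DAX-1 repression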
ssDAF12 agonist: activates DAF-12 receptor from parasite S. stercoralis; HEK293 ssDAF-12/GRIP1 lit1-tk-luc reporter, luminescence; % of 3 µM dafachronic acid response; activation, % at 6.8 µM; 370,000 tested, 1% active; AID 652126;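 active = activation above the mean over all tested compounds plus 3 SD, cut at about 0.9% in these data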;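 note: 0% = DMSO-only wells and 100% = 3 µM delta7-dafachronic acid wells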
PolyA inhibitor: inhibitors of polyadenylation in S. cerevisiae; S. cerevisiae SKY197-pL101 polyadenylation reporter, beta-gal luminescence; efflux-impaired pdr1/pdr3 knockout yeast; score 100 = 6 SD above DMSO; activity score, % at 12 µM; 300,000 tested, 0.02% active; AID 1875;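 active = lowest replicate activity score at least 50, where 100 means six control SD above control mean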;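 note: yeast exposed to compound for 9 h at 30 °C; higher score means more reporter readthrough which indicates perturbed polyadenylation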
hcDAF12 agonist: H. contortus DAF-12 activation, primary screen | AID 652067 | HEK293 hcDAF-12 lit1-tk-luc reporter, luminescence; 0% DMSO, 100% Δ7-dafachronic acid | 370,000 tested, 1.4% active | activation, % at 6.8 µM;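 active = activation above the mean of all tested compounds plus 3 SD, cut at about 5.5% in these data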;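 note: 100% = response to 3 µM Δ7-dafachronic acid high control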
Numbers without * were called inactive; / = not tested or not shown. This is a sample that favours compounds with a hit; in the whole collection about 4.1% have one here.

SMILES	DAX1 inh-1	hgDAF-12 ag	DAX1 inh-2	ssDAF12 agonist	PolyA inhibitor	hcDAF12 agonist
Cc1cc([N+](=O)[O-])ccc1N=Nc1c(N)[nH]n(-c2ccccc2)c1=O	0	-2	1	1	-14	2
O=c1[nH][nH]cc1C=Nc1ccc(Oc2ccccc2)cc1	0	1	0	6.9*	-4	-2
COC(=O)[C@]12C[C@H](CC(=O)NCc3cccs3)C(=O)N(Cc3cccc4ccccc34)C1=C[C@H](C(C)C)O[C@@H]2C1CC1	/	-1	0	-2	/	-1
COc1ccc(C=NNc2ccc([N+](=O)[O-])cn2)cc1	2	11*	3	0	/	2
Cc1ccnc(NC(=O)c2cccc3ccccc23)c1	0	5	2	-1	-16	1
CCCOc1ccc(C(=O)Nc2ccc3c(c2)OCCO3)cc1	0	13*	2	1	-7	5.7*
O=C(NC(=S)N1CCCc2ccccc21)c1ccc([N+](=O)[O-])cc1	-1	1	0	0	12	5.6*
CCc1ccc(-c2csc(NC(=O)COC(=O)CCc3nc4ccccc4s3)n2)cc1	/	/	/	/	3	/
CNC(=O)CN(c1ccc(F)cc1)S(=O)(=O)c1cc(C)ccc1OC	4.3*	0	-1	-1	3	1
CC(C)C[C@H](N)C(=O)N1CCC(C(=O)N[C@H](C(=O)NC(C)c2ccccc2)C(C)C)CC1 (stereo not given in full)	5.5*	0	1	-1	9	0
CCCCc1nnc(NC(=O)Cn2cnc3ccccc3c2=O)s1	0	-3	-1	-2	0	0
Cc1nc(/N=C\N(C)C)sc1C(=O)Nc1ccccc1	1	1	0	-1	3	2
O=[N+]([O-])CC(c1ccccc1)c1c[nH]c2ccccc12 (stereo not given)	/	0	0	1.1*	-10	3
C/C(=N\NC(=O)c1cccc2ccccc12)c1ccccn1	-1	0	-1	-1	-36	-2
Cc1ccc(O)c(C(=O)CC(=O)c2ccc(Cl)cc2)c1	2	11*	2	0	-25	5
O=C(Nc1sc2c(c1C(=O)O)CCCCC2)c1cccs1	2	10	3	1.0*	4	4
Cc1ccc(S(=O)(=O)NC[C@@H]2C[C@H](c3ccccc3)ON2S(=O)(=O)c2ccc(C)cc2)cc1	/	0	/	-1	/	-1
CC[C@@H](C)[C@@H]1CN([C@@H](C)CN2CCC[C@H]2CN2C(N)=NC[C@@H]2Cc2ccccc2)C(=N)N1CCc1ccc(Cl)c(Cl)c1	5.2*	/	/	/	/	/
O=C(COc1ccc2c(c1)oc(=O)c1ccccc12)N[C@@H](Cc1c[nH]c2ccccc12)C(=O)O	-2	2	0	-2	8	0
CC(C)c1ccc(/C=N/NC(=O)C2CCCC2)cc1	0	8	4	0	15	6.0*
CCn1c(SCC(=O)Nc2ccc(NC(C)=O)cc2)nc2c([nH]c3ccccc32)c1=O	1	1	0	1.1*	-11	5.6*
COC(=O)C1CCN(C(=O)COC(=O)c2cc(-c3cccs3)nn2-c2ccccc2)CC1	4.6*	3	-1	-1	18	-2
COc1ccc(C(=O)NCCc2nnc3ccc(SCC(=O)N4CCCC4)nn23)cc1	1	-3	1	-1	8	-1
C/C(=N\O)C(C)(C)Nc1cccc(Br)c1	-1	-2	0	-1	-4	-1
Cc1ccc2nc(-c3ccccc3)cc(C(=O)NCC3CCCO3)c2c1 (stereo not given)	/	2	0	-1	3	0
SMILES	DAX1 inh-1	hgDAF-12 ag	DAX1 inh-2	ssDAF12 agonist	PolyA inhibitor	hcDAF12 agonist
Cn1cc(C=CC(=O)O)c2nccnc21	0	2	0	1.3*	/	4
O=C(COc1ccc(S(=O)(=O)N2CCc3ccccc32)cc1Cl)NCc1ccccn1	-1	2	0	0.9*	3	0
O=C(CSc1nc2ccccc2o1)NC1CCS(=O)(=O)C1 (stereo not given)	-1	-2	-1	0	/	0
Cc1ccc(NC(=O)c2noc3c2CCCCC3)cc1C	4	9	4.0*	0	0	4
c1ccc(CCNc2ncnc3c2cnn3-c2ccccc2)cc1	1	12*	3.7*	1	-9	3
c1ccc(N2CCN(c3nc4cc5c(cc4s3)OCO5)CC2)cc1	0	6	0	0	-3	0
Cc1ccc(NC(=O)CCNC(=O)c2ccccc2Cl)nc1	3	-1	-1	-1	17	1
CCCCc1ccc(NC(=O)C(C)CC)cc1 (stereo not given)	4.4*	5	1	-2	-9	0
COC(=O)c1c(NC(=O)C2CCCCC2C(=O)O)sc2c1CCCCC2 (stereo not given)	4.9*	3	2	0	-14	3
COc1ccc(OC)c(NC(=O)CSc2nncc(=O)n2N)c1	0	-1	1	0.9*	-21	-1
O=C(Nc1nc(-c2ccc(Cl)s2)cs1)c1ccco1	3	12*	1	-1	-23	1
COc1ccc(NC(=S)c2ccc(N(C)C)cc2)cc1	2	9	3.8*	0	-5	4
CC(C)(C)Cc1c(-c2cccc(Br)c2)nc2ccc(Br)cn12	/	3	2	0	/	3
COC(=O)[C@]1(C#N)CC(=O)N(C(C)C)[C@@H]1c1ccccc1	/	7	1	-1	/	0
COc1ccc(Cl)cc1NC(=O)CN1CCN(S(=O)(=O)N2CCCCC2)CC1	1	1	0	0	-13	-1
COC(=O)[C@]12C[C@H](CC(=O)NCc3ccc(C)o3)C(=O)N(Cc3ccc(Cl)cc3Cl)C1=C[C@H](C(C)C)O[C@@H]2C1CC1	/	3	-1	-1	/	2
CC(=O)c1ccccn1	6.0*	0	0	-1	1	-2
CC(=O)N1CCN(c2ccc(N3CCN(Cc4ccccc4)[C@H](C)C3)c(C)c2)[C@H](C)C1	/	3	-1	-1	/	-2
N=C(N)c1ccc(/C=C/c2ccc(C(=N)N)cc2O)cc1	5.1*	2	0	-1	-20	-2
CCN(CC)C(=O)c1c(NC(=O)c2ccccc2)sc(C)c1C	-1	0	0	-1	10	0
O=C(Nc1ccc(F)cc1)c1ccccc1NC(=O)C1CCCCC1C(=O)O (stereo not given)	0	2	1	-1	/	0
Cc1nn(-c2ccccc2)c2sc(C(=O)NNC(=O)COc3ccccc3)cc12	1	1	1	1.6*	-2	2
O=C1NC[C@H](CCCCN2CCN(Cc3ccccc3)C(=O)C2=O)N(Cc2ccccc2)C1=O	/	-2	-1	-1	/	-1
COc1ccc(NC(=O)CCC(=O)N/N=C/c2ccncc2)cc1	5.5*	-1	0	-1	-7	0
CCCCN(CC)CCCNC(=O)c1cc2c(=O)n(CC)c3ccccc3c2s1	4.7*	0	1	-1	10	2
